Test [1] is described as follows: reducers of endogenous Her2 protein level, primary screen, SKBR3 breast tumor cells, AlphaScreen, ATP viability (AID 461;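 active = Her2 level under about 52% in both replicate screens, with viability over 70% of control, limit read from the data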;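 as to Her2 level: lower value means less Her2 protein in the cells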;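 as to viability: percent of carrier control wells set as 100% viability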). The settings on record: 18-24 h, measured here: SKBR3 viability, ATP luminescence, at 10 µM.
For test [2], the target named is Receptor tyrosine-protein kinase erbB-2 (Homo sapiens) (UniProt P04626). The description is as above. Particulars: 18-24 h, at 10 µM, stronger effect = lower value.
Receptor tyrosine-protein kinase erbB-2 (Homo sapiens), sequence (P04626 whole entry, looked up): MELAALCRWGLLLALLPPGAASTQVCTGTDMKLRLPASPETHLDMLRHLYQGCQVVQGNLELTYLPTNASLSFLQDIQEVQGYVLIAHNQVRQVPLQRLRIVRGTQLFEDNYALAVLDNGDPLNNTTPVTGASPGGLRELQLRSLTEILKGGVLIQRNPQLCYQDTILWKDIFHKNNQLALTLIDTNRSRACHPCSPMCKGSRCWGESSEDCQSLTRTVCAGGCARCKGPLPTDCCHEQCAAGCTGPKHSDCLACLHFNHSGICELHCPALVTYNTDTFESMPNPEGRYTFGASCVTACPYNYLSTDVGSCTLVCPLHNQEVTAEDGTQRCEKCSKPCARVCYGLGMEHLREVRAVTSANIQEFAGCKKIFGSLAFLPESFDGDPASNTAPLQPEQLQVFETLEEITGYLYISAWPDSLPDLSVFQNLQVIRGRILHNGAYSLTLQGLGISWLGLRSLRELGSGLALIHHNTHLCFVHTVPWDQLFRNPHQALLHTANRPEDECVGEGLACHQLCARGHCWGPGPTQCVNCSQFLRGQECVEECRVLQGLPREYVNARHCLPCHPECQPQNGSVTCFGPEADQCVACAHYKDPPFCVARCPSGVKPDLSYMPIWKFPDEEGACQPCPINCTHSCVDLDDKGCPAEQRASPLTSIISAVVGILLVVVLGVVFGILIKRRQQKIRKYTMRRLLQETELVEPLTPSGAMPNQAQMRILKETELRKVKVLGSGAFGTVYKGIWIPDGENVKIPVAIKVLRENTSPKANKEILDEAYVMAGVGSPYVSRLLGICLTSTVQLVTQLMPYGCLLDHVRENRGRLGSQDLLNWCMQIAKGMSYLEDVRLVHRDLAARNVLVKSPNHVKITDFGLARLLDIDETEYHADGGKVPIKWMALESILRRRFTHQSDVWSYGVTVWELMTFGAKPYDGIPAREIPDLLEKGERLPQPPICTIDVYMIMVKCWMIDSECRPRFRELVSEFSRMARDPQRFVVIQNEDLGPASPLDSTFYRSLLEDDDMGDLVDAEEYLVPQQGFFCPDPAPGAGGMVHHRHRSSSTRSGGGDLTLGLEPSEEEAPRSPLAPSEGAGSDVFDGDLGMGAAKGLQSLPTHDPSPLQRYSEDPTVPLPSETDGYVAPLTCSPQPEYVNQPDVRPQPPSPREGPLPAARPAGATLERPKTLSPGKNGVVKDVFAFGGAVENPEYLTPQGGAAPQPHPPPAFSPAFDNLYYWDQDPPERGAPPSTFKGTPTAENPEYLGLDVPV
Test [3] is described as follows: SK-BR-3 cell growth inhibitors, pilot screen, 24 h, human (AID 572;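 active = viability at or below 10% of carrier control in both of two separate runs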;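 also: compound exposure lasted between 18 and 24 h rather than exactly 24 h; 100% = carrier-treated control wells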). Particulars: SK-BR-3 viability, CellTiter-Glo luminescence, at 10 µM, stronger effect = lower value.
Test [4] is described as follows: HUVEC growth inhibition – cell-based, human, primary screen (AID 575;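 active = viability at or below 30% in both replicate assays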;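 also: 100% = median of untreated cell wells with 0.1% DMSO on each plate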). The settings on record: HUVEC proliferation, CellTiter-Glo luminescence, 72 h; at 10 µM; stronger effect = lower value.
Test [5] can be described thus: growth inhibitors of H69AR lung tumor, primary screen, human, duplicate replicates (AID 580;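 active = viability at or under a set limit in both replicates, limit being median viability minus 3 SD, cut at about 48% in these data, passing the limit was not always enough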;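 also: 100% = mean luminescence of untreated wells and 0% = no signal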). The settings on record: H69AR lung tumor cells viability, ATP luminescence, 72 h; at 10 µM; stronger effect = lower value.
Test [6] can be described thus: reversal of MRP1-mediated doxorubicin resistance, pilot screen, H69AR cells, doxorubicin co-treatment (AID 601;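 active = viability loss from added drug above about 55%, and viability with drug at most 40%, in both replicates, limit read from the data, passing the limit was not always enough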). Particulars: CellTiter-Glo, 72 h, at 10 µM; for differential viability (reversal): stronger effect = higher value.
The nature of test [7]: 384-well plate pilot, post-Golgi transport modulator project, inhibition of yeast transport mutant growth (AID 636; in the data active = inhibition above about 31%). The settings on record: absorbance 615 nm, about 18 h, stronger effect = higher value.
Test [8] can be described thus: growth suppression of yeast trafficking mutant, preliminary HTS, modulators of trafficking downstream of Golgi apparatus project, 1536-format plate, OD 615 nm (AID 637; in the data active = inhibition above about 30%). The settings on record: yeast transport mutant growth, absorbance 615 nm, 18 h; stronger effect = higher value.
The nature of test [9]: OD615 S. cerevisiae growth inhibition, permissive medium, pilot counter-assay, permissive growth control for S. cerevisiae lifespan shortening project (AID 705;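 active = growth inhibition above 25% in both replicates, a cutoff set 3 SD above the mean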). The settings on record: OD615, 24 h, at 10 µM, stronger effect = higher value.
A short description of test [10]: Restrictive medium S. cerevisiae growth inhibition, OD615, pilot screen of yeast lifespan reduction project, restrictive growth control (AID 706;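 active = growth inhibition above a set limit, 3 SD over mean compound inhibition, in both replicates, cut at about 43% in these data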;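 also: modified DeaD lifespan yeast strain shifted to restrictive glucose medium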). Particulars: OD615, 48 h, at 10 µM, stronger effect = higher value.
Test [11] in a line: viability gain of MRP-1-high H69AR cells under doxorubicin, pilot screen, MRP-1 activator project, CellTiter-Glo, duplicate (AID 807).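 Also: compound pretreatment 18-22 h then 72 h combined with doxorubicin; 0% = doxorubicin alone and 100% = vehicle without doxorubicin.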 Particulars: H69AR viability with doxorubicin, CellTiter-Glo luminescence; at 10 µM; stronger effect = higher value.
The nature of test [12]: growth suppression of beta-catenin knockout HCT116, pilot screen, human colon tumor cells (AID 823;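 active = cell viability at or below a set limit in both duplicate runs, the limit being the all-compound median minus 4 SD, cut at about 23% in these data, passing the limit was not always enough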;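 also: 0% = wells killed by 20 µM Hyamine and 100% = untreated DMSO cell wells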). Particulars: CellTiter-Glo, 60 h, at 10 µM, stronger effect = lower value.
Test [13] can be described thus: growth suppression of PTEN-deleted HCT116, pilot screen, cell-based, HCT116 clonal line, CellTiter-Glo (AID 824;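 active = viability at or below 27.92% in each of two runs, the all-compound median minus 4 SD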;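 also: 0% = 20 µM Hyamine control and 100% = vehicle cell control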). The settings on record: 60 h, at 10 µM, stronger effect = lower value.
The nature of test [14]: inhibitors of the yeast RAM network, pilot screen, dse1pr::URA3 reporter, 5-FOA selection (AID 869;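 active = inhibition over a set limit, the all-compound mean plus 3 SD, in both replicate runs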;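 also: 0% = DMSO wells with no growth and 100% = 10 µM 1-NA-PP1 with full growth; RAM network block rescues cells from 5-FOA so hits raise OD615 growth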). The settings on record: S. cerevisiae dse1pr::URA3 5-FOA growth, OD615, 2 d; at 10 µM; stronger effect = higher value; strain carries analog-sensitive mutant Cbk1 kinase.
Test [15] is described as follows: RAM signaling pathway blockade in yeast – S. cerevisiae, Pdr1DBD-CYC8 efflux-inhibited sensitized strain, primary screen (AID 1298;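 active = RAM network inhibition above 8.4% in each of two replicates, 3 SD over the compound average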;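 also: 0% = DMSO untreated cells without growth and 100% = 10 µM 1-NA-PP1 full growth; higher means more yeast growth rescued from 5-FOA killing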). The settings on record: S. cerevisiae cbk1-as DSE1-URA3 strain, 5-FOA growth OD615, 2 d; at 50 µM; stronger effect = higher value.
[16] abbreviates: H69AR cells + 2 uM doxorubicin, measured here: viability with 2 uM doxorubicin, stronger effect = lower value.
The mark [17] stands for this setting: H69AR cells, compound alone cytotoxicity.

Records with an inconclusive call do not appear. Activity calls are given as the source filed them.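 The calls were made as follows, unless noted: active = viability increase at or above a cutoff of the median across tested compounds plus 3 SD (cut at about 8.5% in these data, passing the limit was not always enough); inconclusive = some gains above the cutoff, reason not given; inactive = the rest.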

With `COc1ccc(C2CC(c3cccc(C)c3)n3ncnc3N2)cc1` (stereo not given), the viability in test [1] is 87.5%; in test [3] it was 87.5% (inactive); in test [4], 88.8% (inactive); in test [5], 91.4% (inactive); in test [6] (setting [16]), 97.2%; in test [6] (setting [17]), 91.4%. Further, the viability in test [12] was 100% (inactive); in [13] it was 86.1% (inactive). Also, in test [2], the Her2 level is 89% (inactive). Moreover, the differential viability (reversal) in test [6] (H69AR cells + 2 uM doxorubicin) is -5.74% (inactive). Further, the values for the inhibition in [7], in [8] and in [14] were 5.6% (inactive), -9.02% (inactive) and 0.22% (inactive), respectively. Also, the results for the growth inhibition in [9] and in [10] were 1.04% (inactive) and 5.56% (inactive), respectively. The viability increase in test [11] is -1.57% (inactive). For the same compound, the RAM network inhibition in test [15] was -0.53% (inactive).
With `CC(C)C(=O)Nc1ccc(-c2nc3cccnc3o2)cc1`, the viability was 93.5% in [1]; 93.5% (inactive) in [3]; 128% (inactive) in test [4]; 95.2% (inactive) in test [5]; 99.4% in test [6] (setting [16]); 95.2% in [6] (setting [17]). Further, the viability is 101% (inactive) in test [12] and 104% (inactive) in test [13]. Besides, the Her2 level in [2] is 82% (inactive). Also, the differential viability (reversal) in [6] (H69AR cells + 2 uM doxorubicin) is -4.14% (inactive). For the same compound, the inhibition in test [7] is 1.03% (inactive); in [8], -5.33% (inactive); in test [14], 2.22% (inactive). Moreover, the growth inhibition was -11.7% (inactive) in test [9] and -2.21% (inactive) in [10]. Also, the viability increase in test [11] is 1.32% (inactive). Moreover, the RAM network inhibition in test [15] was 1.35% (inactive).
For `Cn1c(=O)c2c(nc(SCCOc3ccc4ccc(=O)oc4c3)n2C)n(C)c1=O`, the viability in test [1] was 98.5%; in [3], 98.5% (inactive); in test [4] it was 102% (inactive); in test [5], 104% (inactive); in [6] (setting [16]), 89.6%; in test [6] (setting [17]) it was 104%. The values for the viability in test [12] and in test [13] were 99% (inactive) and 103% (inactive), respectively. The Her2 level in test [2] was 91.5% (inactive). The differential viability (reversal) in test [6] (H69AR cells + 2 uM doxorubicin) was 14.3% (inactive). For the same compound, the values for the inhibition in [7], in test [8] and in test [14] were -2.93% (inactive), -1.97% (inactive) and 0.27% (inactive), respectively. The growth inhibition in test [9] is -4.61% (inactive); in test [10], 1.18% (inactive). Moreover, the viability increase in [11] was 1.22% (inactive). The RAM network inhibition in [15] was 2.41% (inactive).
Take `Cc1nnc2n(-c3ccc(Cl)cc3)c(=O)c3c4c(sc3n12)CN(C)CC4`: the viability is 84% in test [1]; 84% (inactive) in [3]; 103% (inactive) in [4]; 91.6% (inactive) in [5]; 103% in [6] (setting [16]); 91.6% in test [6] (setting [17]). For the same compound, the results for the viability in test [12] and in test [13] were 112% (inactive) and 93.1% (inactive), respectively. Moreover, the Her2 level in [2] was 98% (inactive). Also, the differential viability (reversal) in [6] (H69AR cells + 2 uM doxorubicin) was -11.4% (inactive). Further, the inhibition in test [7] is -4.94% (inactive); in [8], -4.1% (inactive); in [14], 0.945% (inactive). Moreover, the growth inhibition in test [9] was -4.76% (inactive); in test [10], -10.1% (inactive). The viability increase in test [11] is -1.73% (inactive). In addition, the RAM network inhibition in test [15] is 2.13% (inactive).
Consider `Cc1c(Cl)cccc1NC(=O)CCN1CCCCC1`, for which the viability in test [1] was 100%; in test [3] it was 100% (inactive); in test [4], 100% (inactive); in test [5], 101% (inactive); in test [6] (setting [16]) it was 94.9%; in test [6] (setting [17]) it was 101%. The viability in test [12] is 100% (inactive); in [13], 96.4% (inactive). Besides, the Her2 level in [2] was 92% (inactive). Moreover, in test [6] (H69AR cells + 2 uM doxorubicin), the differential viability (reversal) was 6% (inactive). Besides, the inhibition was -2.8% (inactive) in test [7], 0.16% (inactive) in test [8] and 0.655% (inactive) in test [14]. In addition, the growth inhibition was -7.21% (inactive) in test [9] and 2.33% (inactive) in test [10]. For the same compound, the viability increase in test [11] was -1.01% (inactive). For the same compound, the RAM network inhibition in test [15] is 4.96% (inactive).
